Screening results deposited in PubChem by National Center for Advancing Translational Sciences (NCATS).
Hits are enriched below; roughly 8.1% of the tested compounds scored in any of these assays.
KB-V1 cytotox = KB-V1 MDR subline cytotoxicity; KB-V1 MDR cells viability, CellTiter-Glo, 72 h; Potency, µM (series often up to 46.1 µM), usual class: cytotoxic; hit rate 3.4% among 400,000; note: % is set by controls: 0 for no effect and ±100 for the full control effect; nearly all actives have a fitted effect of over 60% in size
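Potencies derive from concentration-effect curves fitted to normalized luminescence (CellTiter-Glo) of KB-V1 cells treated for 72 h at 37 degrees C in phenol-red-free DMEM containing 10% FBS.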
SW480 rerep = induces DNA re-replication in SW480 colon adenocarcinoma cells; SW480 DNA re-replication, Hoechst DNA content imaging, 48 h; Potency, µM (titrated, usually from 46.1 µM), for inactives: at the highest dose re-replication activation, usual class: activators; hit rate 1.8% among 340,000; note: % of control where 0% means no effect; nearly all actives have a fitted effect of over 55% in size
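First, 250 cells per well were seeded. Next, compound or vehicle (23 nL) was pinned in, plates sat 48 hr at 37 C. Finally Hoechst was added for 40 min before fluorescence scanning.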
ELG1 DNA repair = inhibitors of ELG1-dependent DNA repair in HEK293T cells | AID 504467 | Potency, µM (titrated, usually from 46.1 µM), for the others: at the highest dose activity change, negative = inhibition, usual class: inhibitors | HEK293T ELG1-luciferase reporter, luminescence, 16 h; DNA damage induced by 5-fluorouridine | hit rate 2.3% among 330,000; note: % is set by controls: 0 for no effect and ±100 for the full control effect; nearly all actives have a fitted effect of over 55% in size
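In this reporter screen, reduction of luminescence relative to DMSO vehicle indicated activity. Compounds and 5-fluorouridine were added together to 2,000 cells per well, incubated for 16 hr at 37 °C, then developed with ONE-Glo.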
KB-3-1 tox = kills parental KB-3-1 adenocarcinoma cells; AID 1347075; KB-3-1 viability, CellTiter-Glo ATP luminescence, 72 h; Potency, µM (doses to about 46.1 µM), actives largely listed as cytotoxic; hit rate 1.4% among 400,000; note: % is set by controls: 0 for no effect and ±100 for the full control effect; nearly all actives have a fitted effect of over 60% in size
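72 h, 37 °C compound treatment of KB-3-1 parental cells; CellTiter-Glo added, 10 min, luminescence read. Data corrected against DMSO-only plates and normalized before curve fitting.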
MCF10A rerep = inducers of DNA re-replication in MCF 10A breast cells; MCF 10A DNA re-replication, Hoechst nuclear intensity, 48 h; Potency, µM (doses to about 46.1 µM), without a hit: top-dose activity, positive = re-replication, hits mostly activators; hit rate 2.9% among 350,000; AID 624296; note: % of control where 0% means no effect; nearly all actives have a fitted effect of over 50% in size
Active calls of the source: *. Calls come from the whole dose curve; as a rule, active = well fitted curve in the direction sought with a large enough effect; inconclusive = small, poorly fitted or top-dose-only effect, or another doubt; inactive = no such curve, though single readings can be large; an effect the other way counts as inactive or inconclusive. Potency is the fitted concentration of half-maximal effect.

`Cc1ccc(S(=O)(=O)N2CCN(Cc3cc(=O)n4ccccc4n3)CC2)cc1C` gave KB-V1 cytotox inactive, SW480 rerep -1%, ELG1 DNA repair -5%, KB-3-1 tox inactive and MCF10A rerep -4%.
CSc1nnc(C)c(/C=C/Nc2ccc(F)cc2F)n1 was read as KB-V1 cytotox inconclusive, SW480 rerep 20%, ELG1 DNA repair -3%, KB-3-1 tox inactive and MCF10A rerep 18µM*.
`CC(C)(C)c1ccc(-n2nc(C#N)c(Cl)cc2=O)cc1` gave KB-V1 cytotox inconclusive, SW480 rerep 4.1µM*, ELG1 DNA repair -12%, KB-3-1 tox inconclusive and MCF10A rerep 2.9µM*.
Screening Cc1nc(SCC(=O)Nc2ccc(Cl)cc2C(F)(F)F)[nH]c(=O)c1Cc1ccccc1 returned KB-V1 cytotox inactive and KB-3-1 tox inactive.
Screening Cc1cccc(-c2oc3ccc(-c4ccc5c(c4)OCO5)cc3c2/C=C/c2ccc(N)cc2)c1 returned KB-V1 cytotox inconclusive, SW480 rerep 16µM*, ELG1 DNA repair 9%, KB-3-1 tox inactive and MCF10A rerep inconclusive.
Screening CCCCCCn1c(=O)n2n(c1=O)C[C@]1(OC(=O)Nc3c(C)noc3C)CN(S(=O)(=O)c3ccc(C)cc3)C[C@]1(O)C2 returned KB-V1 cytotox inactive and KB-3-1 tox inactive.
CCOc1ccc(/C=C/c2nc(C#N)c(NCCCN(C)C)o2)cc1 was read as KB-V1 cytotox inactive, SW480 rerep 18µM*, ELG1 DNA repair 21%, KB-3-1 tox inactive and MCF10A rerep 6.5µM*.
Screening COc1ccccc1NC(=O)C1=C(C)NC2=C(C(=O)CC(c3ccc(OC)c(OC)c3)C2)C1c1coc2ccccc2c1=O (configuration not stated) returned KB-V1 cytotox inconclusive, SW480 rerep 0%, ELG1 DNA repair 10µM*, KB-3-1 tox inactive and MCF10A rerep -3%.
COc1ccc(N2CC(C(=O)Nc3ccccc3C(=O)NCc3ccco3)CC2=O)cc1 (configuration not stated) was read as KB-V1 cytotox inactive, SW480 rerep 1%, ELG1 DNA repair inconclusive, KB-3-1 tox inactive and MCF10A rerep 6%.
Screening CC(C)(C)CC(C)(C)n1nnnc1N returned KB-V1 cytotox inactive, SW480 rerep -7%, KB-3-1 tox inactive and MCF10A rerep -3%.
Cc1ccc(NC(=O)CSc2nc(-c3ccco3)nc3cc(=O)[nH]n23)cc1 was read as KB-V1 cytotox inconclusive and KB-3-1 tox inactive.
COc1cc(-c2nnc(CSc3nc4ccccc4s3)o2)cc(OC)c1OC was read as ELG1 DNA repair 12µM*.
For COc1cc2c(cc1OC)C(c1cc3cc4c(cc3[nH]c1=O)OCO4)N(C(=O)C(C)C)CC2 (configuration not stated) the results were KB-V1 cytotox inactive, SW480 rerep inconclusive, ELG1 DNA repair -12%, KB-3-1 tox inactive and MCF10A rerep 8.2µM*.
For Cc1nc2ccccc2nc1/C=C/c1ccc(N(C)C)cc1 the results were KB-V1 cytotox inconclusive and KB-3-1 tox 5.2µM*.
`Cc1ccc(Nc2ncnc3c2cnn3-c2ccccc2)c(C)c1` gave KB-V1 cytotox inconclusive and KB-3-1 tox inactive.
Screening O=C(Nc1ccc(N2CCOCC2)c(S(=O)(=O)Nc2ccccc2Cl)c1)c1ccc(F)cc1 returned KB-V1 cytotox inconclusive, SW480 rerep 17%, ELG1 DNA repair 18µM*, KB-3-1 tox inconclusive and MCF10A rerep inconclusive.
`CC(=O)C1CCN(c2ncc(-c3ccc4c(c3)OCCCO4)s2)CC1` gave KB-V1 cytotox inactive and KB-3-1 tox inactive.
For COc1ccc(N2CCN(C(=O)CSc3nnc4c(C)cc5c(C)cc(C)cc5n34)CC2)cc1 the results were KB-V1 cytotox inconclusive, SW480 rerep 11%, ELG1 DNA repair inconclusive, KB-3-1 tox inactive and MCF10A rerep 2%.
Screening COC(=O)C(C(C)=O)C1=C/C(=N\S(=O)(=O)c2ccc(C)cc2)c2ccccc2C1=O (configuration not stated) returned KB-V1 cytotox inactive, SW480 rerep inconclusive, ELG1 DNA repair -4%, KB-3-1 tox inactive and MCF10A rerep inconclusive.
For Cc1c(C(=O)NCc2ccccc2)oc2ccc(S(=O)(=O)N3CCCC3)cc12 the results were KB-V1 cytotox inactive, SW480 rerep -1%, ELG1 DNA repair 15µM*, KB-3-1 tox inactive and MCF10A rerep 7%.
For CC1=NN(C(=O)c2ccc(Cn3cc(Br)c([N+](=O)[O-])n3)o2)C(O)(C(F)(F)F)C1 (configuration not stated) the results were KB-V1 cytotox inactive, SW480 rerep 10µM*, ELG1 DNA repair -2%, KB-3-1 tox inactive and MCF10A rerep -2%.
`O=C(CSc1c(Cl)cccc1Cl)NC1CCCc2ccccc21` (configuration not stated) gave KB-V1 cytotox 15µM*, SW480 rerep 14%, ELG1 DNA repair 9%, KB-3-1 tox inactive and MCF10A rerep 16%.
`CCOC(=O)C1=C(C)NC(C)=C(C(=O)OCC)C1c1ccc(OC)c(OC)c1` gave KB-V1 cytotox inactive and KB-3-1 tox inactive.
Screening N/C(=N\OC(=O)/C=C/c1ccccc1)c1ccccn1 returned KB-V1 cytotox inactive, SW480 rerep -8%, ELG1 DNA repair inconclusive, KB-3-1 tox inactive and MCF10A rerep -7%.
For CCOC(=O)C1CCN(C(=O)c2ccccc2)c2scc(-c3ccccc3)c2C1=O (configuration not stated) the results were KB-V1 cytotox inconclusive and KB-3-1 tox inactive.
For O=c1[nH]c(=O)c2ncn(C3OC(CO)C(O)C3O)c2[nH]1 (configuration not stated) the results were KB-V1 cytotox inactive and KB-3-1 tox inactive.
Screening O=c1c2ccccc2oc2cc(-c3ccc4[nH]ccc4c3)ccc12 returned KB-V1 cytotox inactive, SW480 rerep 4.1µM*, KB-3-1 tox inconclusive and MCF10A rerep inconclusive.
Cn1c(SCC(=O)N(Cc2ccccc2)C(C)(C)C)nc2ccccc21 was read as KB-V1 cytotox 21µM*, SW480 rerep inconclusive, ELG1 DNA repair -20%, KB-3-1 tox inactive and MCF10A rerep inconclusive.
For CCC(C)NC(=O)CCC(=O)Nc1ccc2nc(N3CC(C)CC(C)C3)cc(C)c2c1 (configuration not stated) the results were KB-V1 cytotox inactive, SW480 rerep inconclusive, ELG1 DNA repair -13%, KB-3-1 tox inactive and MCF10A rerep 21µM*.
Screening O=C(c1ccco1)N1CCC(c2nc3c(nnn3Cc3c(Cl)cccc3Cl)c(=O)[nH]2)CC1 returned KB-V1 cytotox inactive, SW480 rerep 0%, ELG1 DNA repair inconclusive, KB-3-1 tox inactive and MCF10A rerep 5%.
